# The entries come from a sample that favours the strongest signals as a whole.
# B1: CVN-E41G (protein)
# chain: MHHHHHHENLYFQSGNFSQACYNSAIQGSVLTSTCIRTNGGYNTSSIDLNSVIGNVDGSLKWQGSNFIETCRNTQLAGSSELAAECKTRAQQFVSTKINLDDHIAAIDGTLKYE
# Assays:
# Assay in all cases: glycan array binding signal (z-score within array); higher = stronger binding
# Conditions in all cases: glycan notation: IUPAC condensed, linker removed; mutation: E41G
# Gal4S6S(b1-4)GlcNAc = target: Gal4S6S(b1-4)GlcNAc
# Summary of the method: (§1)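 Glycan array binding is given as a within-array Z-score, which can be read as non-binding when negative. The arrays, 3228 of them, came from the Consortium for Functional Glycomics database and were retained only where the protein sequence was available. Z-scores were averaged across arrays of the same protein sequence at different concentrations or buffers and across linkers.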
# Gal6S(b1-4)Glc = target: Gal6S(b1-4)Glc
# Summary of the method: as §1
# [1] = target: GalNAc(b1-3)Gal(a1-4)Gal(b1-4)GlcNAc
# Summary of the method: as §1
# [2] = target: GlcNAc(b1-2)[GlcNAc(b1-4)]Man(a1-3)[GlcNAc(b1-4)][GlcNAc(b1-2)Man(a1-6)]Man(b1-4)GlcNAc(b1-4)GlcNAc
# Summary of the method: as §1
# [3] = target: GlcNAc(b1-2)[GlcNAc(b1-6)]Man(a1-6)[GlcNAc(b1-2)Man(a1-3)]Man(b1-4)GlcNAc(b1-4)GlcNAc
# Summary of the method: as §1
# [4] = target: GlcNAc(b1-3)Gal(b1-4)GlcNAc(b1-2)Man(a1-3)[GlcNAc(b1-3)Gal(b1-4)GlcNAc(b1-2)Man(a1-6)]Man(b1-4)GlcNAc(b1-4)GlcNAc
# Summary of the method: as §1
# [5] = target: GlcNAc(b1-3)Gal(b1-4)GlcNAc(b1-3)Gal(b1-4)GlcNAc(b1-3)Gal(b1-4)GlcNAc(b1-3)Gal(b1-4)GlcNAc(b1-2)[GlcNAc(b1-3)Gal(b1-4)GlcNAc(b1-3)Gal(b1-4)GlcNAc(b1-3)Gal(b1-4)GlcNAc(b1-3)Gal(b1-4)GlcNAc(b1-6)]Man(a1-6)[GlcNAc(b1-3)Gal(b1-4)GlcNAc(b1-3)Gal(b1-4)GlcNAc(b1-3)Gal(b1-4)GlcNAc(b1-3)Gal(b1-4)GlcNAc(b1-2)Man(a1-3)]Man(b1-4)GlcNAc(b1-4)[Fuc(a1-6)]GlcNAc
# Summary of the method: as §1
# [6] = target: GlcNAc(b1-6)Gal(b1-4)GlcNAc
# Summary of the method: as §1
# Kdn(a2-3)Gal(b1-4)GlcNAc = target: Kdn(a2-3)Gal(b1-4)GlcNAc
# Summary of the method: as §1
# [7] = target: Man(a1-2)Man(a1-2)Man(a1-3)Man
# Summary of the method: as §1
# [8] = target: Man(a1-2)Man(a1-2)Man(a1-6)[Man(a1-3)]Man
# Summary of the method: as §1
# Man(a1-2)Man(a1-3)Man = target: Man(a1-2)Man(a1-3)Man
# Summary of the method: as §1
# [9] = target: Man(a1-2)Man(a1-3)[Man(a1-2)Man(a1-6)]Man
# Summary of the method: as §1
# [10] = target: Man(a1-2)Man(a1-3)[Man(a1-2)Man(a1-6)]Man(a1-6)[Man(a1-2)Man(a1-2)Man(a1-3)]Man
# Summary of the method: as §1
# [11] = target: Man(a1-2)Man(a1-3)[Man(a1-6)]Man(a1-6)[Man(a1-2)Man(a1-3)]Man(b1-4)GlcNAc(b1-4)GlcNAc
# Summary of the method: as §1
# [12] = target: Man(a1-2)Man(a1-6)[Man(a1-3)]Man(a1-6)[Man(a1-2)Man(a1-2)Man(a1-3)]Man
# Summary of the method: as §1
# [13] = target: Man(a1-2)Man(a1-6)[Man(a1-3)]Man(a1-6)[Man(a1-2)Man(a1-2)Man(a1-3)]Man(b1-4)GlcNAc(b1-4)GlcNAc
# Summary of the method: as §1
# [14] = target: Man(a1-3)[Man(a1-6)]Man(a1-6)[Man(a1-2)Man(a1-3)]Man(b1-4)GlcNAc(b1-4)GlcNAc
# Summary of the method: as §1
# [15] = target: Neu5Ac(a2-3)Gal(b1-3)GalNAc(b1-4)Gal(b1-4)Glc
# Summary of the method: as §1
# [16] = target: Neu5Ac(a2-3)Gal(b1-3)GlcNAc6S
# Summary of the method: as §1
# [17] = target: Neu5Ac(a2-3)Gal(b1-4)GlcNAc(b1-3)Gal(b1-4)GlcNAc(b1-3)[Neu5Ac(a2-3)Gal(b1-4)GlcNAc(b1-3)Gal(b1-4)GlcNAc(b1-6)]GalNAc
# Summary of the method: as §1
# Neu5Ac(a2-6)Gal = target: Neu5Ac(a2-6)Gal
# Summary of the method: as §1
# [18] = target: Neu5Ac(a2-6)Gal(b1-4)GlcNAc(b1-2)[Neu5Ac(a2-6)Gal(b1-4)GlcNAc(b1-6)]Man(a1-6)[Neu5Ac(a2-6)Gal(b1-4)GlcNAc(b1-2)Man(a1-3)][GlcNAc(b1-4)]Man(b1-4)GlcNAc(b1-4)GlcNAc
# Summary of the method: as §1
# [19] = target: Neu5Ac(a2-6)Gal(b1-4)GlcNAc(b1-3)Gal(b1-4)GlcNAc(b1-3)Gal(b1-4)GlcNAc(b1-2)Man(a1-3)[Neu5Ac(a2-6)Gal(b1-4)GlcNAc(b1-3)Gal(b1-4)GlcNAc(b1-3)Gal(b1-4)GlcNAc(b1-2)Man(a1-6)]GalNAc
# Summary of the method: as §1
# [20] = target: Neu5Ac(a2-6)Gal(b1-4)GlcNAc(b1-6)[Gal(b1-3)GlcNAc(b1-3)]Gal(b1-4)Glc
# Summary of the method: as §1
# [21] = target: Neu5Ac(a2-8)Neu5Ac(a2-8)Neu5Ac(a2-3)Gal(b1-4)Glc
# Summary of the method: as §1
# [22] = target: Neu5Gc(b2-6)Gal(b1-4)GlcNAc
# Summary of the method: as §1
binder,measurement,setting,value
B1,glycan array binding signal (z-score),Gal4S6S(b1-4)GlcNAc,-0.19
same,glycan array binding signal (z-score),Gal6S(b1-4)Glc,-0.138
same,glycan array binding signal (z-score),[1],-0.154
same,glycan array binding signal (z-score),[2],-0.148
same,glycan array binding signal (z-score),[3],-0.145
same,glycan array binding signal (z-score),[4],-0.152
same,glycan array binding signal (z-score),[5],-0.123
same,glycan array binding signal (z-score),[6],-0.121
same,glycan array binding signal (z-score),Kdn(a2-3)Gal(b1-4)GlcNAc,-0.154
same,glycan array binding signal (z-score),[7],7.32
same,glycan array binding signal (z-score),[8],9.78
same,glycan array binding signal (z-score),Man(a1-2)Man(a1-3)Man,5.5
same,glycan array binding signal (z-score),[9],8.72
same,glycan array binding signal (z-score),[10],11
same,glycan array binding signal (z-score),[11],6.59
same,glycan array binding signal (z-score),[12],8.16
same,glycan array binding signal (z-score),[13],8.78
same,glycan array binding signal (z-score),[14],4
same,glycan array binding signal (z-score),[15],-0.111
same,glycan array binding signal (z-score),[16],-0.165
same,glycan array binding signal (z-score),[17],-0.126
same,glycan array binding signal (z-score),Neu5Ac(a2-6)Gal,-0.168
same,glycan array binding signal (z-score),[18],-0.139
same,glycan array binding signal (z-score),[19],-0.112
same,glycan array binding signal (z-score),[20],-0.167
same,glycan array binding signal (z-score),[21],-0.173
same,glycan array binding signal (z-score),[22],-0.155

# From the supplement of paper PMC8728848
